Compound activity deposited in PubChem by National Center for Advancing Translational Sciences (NCATS).
Pf Dd2 growth: blocks in vitro growth of P. falciparum Dd2; P. falciparum Dd2 growth, SYBR Green, 72 h; Potency, µM (titrated, usually from 28.9 µM), inactives show at the top dose activity, negative = inhibition, hits mostly inhibitors; hit rate 4.3% among 120,000; AID 1347417; active = well fitted inhibition curve with a large enough effect;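 note: plate controls were DMSO vehicle for no effect and reference drug for full effect; nearly all actives have a fitted effect of over 65% in size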
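Infected erythrocytes (Dd2, 0.3% parasitemia, 2.5% hematocrit final) are added to compound in RPMI-1640/Albumax II medium, grown 72 h at 37C in low oxygen, then lysed with saponin/Triton-X containing SYBR Green and read by fluorescence.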
Numbers without * were called inactive; i = inactive; [ ] = another dose, or the depositor's remark. This is one part of a sample in which hits are shown more often than they occur. Potency is the fitted concentration of half-maximal effect.

SMILES | Pf Dd2 growth
CCCNC(=O)NC[C@H]1O[C@@H]2C[C@@H](CC(=O)NCCOC)O[C@@H]2[C@@H]1O | 23%[44.1 µM]
CC1Oc2ccc(NC(=O)c3ccccc3F)cc2CN(Cc2ccccc2F)C1=O (centres undefined) | i
COc1cccc(NC(=O)NC[C@@H]2C=C(C)[C@H](CC(=O)N3CCOCC3)C[C@H]2C(C)C)c1 | -20%
CCc1cccc(NC(=O)Cn2c(=O)n(CC3CCC(C(=O)NCCc4ccccc4)CC3)c(=O)c3ccccc32)c1 (centres undefined) | 3.5µM*
O=C(NCCCN1CCCC1=O)C1CCN(C(=O)N2CC3CC(C2)[C@H]2CCCC(=O)N2C3)CC1 (some centres undefined) | 24%
O=C(c1nc(-c2cccc(C(F)(F)F)c2)c2ccccn12)N1CCOCC1 | -12%
Cc1ccccc1-c1nc(-c2c(C)noc2C)cc2cc(CO)oc12 | -30%[44.1 µM]
CCCC1c2nccn2CCCN1C(=O)c1cc(C2CC2)[nH]n1 (centres undefined) | 12%
Cc1ccc(NC(=O)c2ccc3c(c2)N(C)C2CCCCN2C3=O)cc1F (centres undefined) | -19%
COc1ccc(/C=C/C(=O)Nc2ccc(C)cc2)cc1 | -29%
CCc1cccc(NC(=O)CCS(=O)(=O)c2ccc3nc(C)sc3c2)c1 | -24%
CC(C)c1ccc2c(c1)NC(c1ccncc1)=NC(c1cccs1)=N2 | 1%
COc1ccc(Cl)cc1-c1nc(C2CC(=O)N(c3ccc(F)cc3)C2)no1 (centres undefined) | 11µM*
O=C(Nc1cccc(C(F)(F)F)c1)c1nc2c(o1)CCN(Cc1ccccc1F)CC2 | i
CCC1(CO)CCCN(Cc2ccc3c4c(cccc24)C(=O)OC3)C1 (centres undefined) | -23%
CC(=O)Nc1ccc2c(c1)S(=O)(=O)N=C(CC(C)C)N2CC(C)C | 4µM*
CNC(=O)Nc1ccc(C2(C(=O)N3CCN(c4ccccc4)CC3)CCC2)cc1 | -14%
CCCNC(=O)Cc1ccc(N(Cc2cccc(C)c2)C(=O)c2ccco2)cc1 | -3%
Cc1ccc(F)cc1S(=O)(=O)N1CCC(n2cnnc2C(C)C)CC1 | i
O=C(NCc1ccccn1)c1ccc2c(c1)n(Cc1cccc(F)c1)c(=O)c1ccnn12 | 5µM*
CCOc1ccc(NC(=O)c2cnc(N3CCCCC3)c3ccccc23)cc1 | -6%
COc1ccc(CNC(=O)C2CN(S(=O)(=O)C3CC3)CC23CCCCC3)c(OC)c1 (centres undefined) | -18%
Cc1cnc(CN2CCC3(CC2)CCN(C(=O)Cc2cccnc2)CC3CO)[nH]1 (centres undefined) | -4%
CCOc1ccc(-c2nn(CC(=O)NC3CCCC3)c3c2cnc2ccc(F)cc23)cc1 | 8%
COc1ccc(F)c(CN2CCCC(O)(CN3CCCCC3)C2=O)c1 (centres undefined) | i
SMILES | Pf Dd2 growth
COc1ccc(C(=O)Nc2ccc3c(c2)CN(Cc2cc(F)cc(F)c2)C(=O)C(C)O3)cc1 (centres undefined) | -14%
COc1cc(NC(=O)c2cnc(-c3ccc(C)cc3)nc2-c2ccncc2)cc(OC)c1 | -14%
Cn1nc(C(=O)NCc2cccc(Cl)c2)c2c1-c1ccccc1S(=O)(=O)C2 | -27%
O=C(Nc1ccccc1C(F)(F)F)n1ncc2cc(Cl)ccc21 | -2%
CN1C[C@@H](NC(=O)c2ccc3c(c2)OCO3)C[C@H]1c1nc(-c2ccc(Cl)cc2)no1 | 10µM*
COc1cc(Cl)c(C)cc1NC(=O)CSc1nc2c(c(=O)[nH]1)CCCC2 | i
CCOc1ccc(NC(=O)N(Cc2c[nH]c3ccccc23)C2CCCCC2)cc1 | -30%
CCOc1ccc(-c2nc3c(c(SCC(=O)N4CCCCC4)n2)Cc2cc(C)ccc2O3)cc1 | 19%
O=C(Cc1cccc(F)c1)Nc1ccc(-c2nnc3n2CCCC3)cc1 | -18%
Nc1n[nH]c(CNc2cc(-c3ccc(F)cc3)nc3ccnn23)n1 | -5%
Cc1ccccc1NC(=O)Cn1cc(C(=O)c2ccco2)c2ccccc21 | -5%
Cc1nn(C)c2c1c(-c1ccccc1)cc(=O)n2Cc1ccc(Cl)cc1 | i
Cn1ccnc1-c1nc2cc(S(=O)(=O)N3CCCC3)ccc2n1C | -2%
COc1cccc(C(=O)N(Cc2nc(-c3ccc(Cl)cc3)no2)C(C)C)c1OC | 32%
COCCOc1cc(C)c2c(c1C)C[C@H](C(C)C(=O)N1CCC(O)CC1)CC2 (some centres undefined) | -5%[44.1 µM]
COc1ccc(-c2cc(C)no2)cc1S(=O)(=O)N1CCOc2ccc(Cl)cc21 | 14%
CCCc1nc(C)cc(N2CCC(NCCc3ccc(Cl)cc3)CC2)n1 | 10µM*
O=C(c1ccc(-c2ncc3cnc(-c4ccccc4)cn23)cc1)N1CCS(=O)(=O)CC1 | i
Cc1cn2nc(C(=O)N3CCC(NC(=O)c4ccccc4Cl)CC3)cc2c(=O)[nH]1 | 31%
O=C1CC(c2ccccc2)N(C(=O)CNC(=O)c2ccco2)CCCCCN1 (centres undefined) | 5%
COCCCN1CC2(CCC1=O)CCN(C(=O)Nc1ccccc1F)CC2 | 1%
COc1ccc(Cl)cc1NC(=O)Cn1c(=O)c(-c2ccccc2NC(C)=O)nc2ccccc21 | -4%
CCOC(=O)c1c(NC(=O)c2ccc(OC)c(OC)c2)sc2c1CCCCC2 | 2%
CCCNS(=O)(=O)c1cc(-c2nn3c(C)nnc3c3ccccc23)ccc1C | -13%
Cn1cc(CN2CCOC[C@H]2c2ncc(C(C)(C)C)[nH]2)c2ccccc21 | 10µM*
SMILES | Pf Dd2 growth
CNC(=O)[C@@H]1CN(C(=O)c2cccnc2C)C[C@H]1COC | -3%
Cc1cc(C(=O)N2CCC(F)(c3nc(-c4ccncc4)no3)CC2)n(C)n1 | 1%
NS(=O)(=O)c1ccc(F)c(C(=O)NCCSc2ccccn2)c1 | 16%
COc1ccc(-c2nc(CSCC(=O)N3CCN(c4ccccc4F)CC3)c(C)o2)cc1 | 6.3µM*
COc1ccnc(-c2nnc3ccc(N4CCc5ccccc5CC4)nn23)c1 | -14%[44.1 µM]
CC(C)CC(=O)N1CC(c2nnc(-c3ccncc3)o2)C2(CCOCC2)C1 (centres undefined) | -14%
Clc1ccccc1C1Cn2cnc(-c3nc(-c4cccnc4)no3)c2CO1 (centres undefined) | 4.5µM*
O=C(Cn1cccc1-c1nc(-c2ccc3c(c2)OCO3)no1)NCc1ccccc1Cl | 2%
CC(C)NC(=O)NCc1nnc2n1C(C(=O)NCc1ccc(F)cc1)CC2 (centres undefined) | 26%
O=C(NCC1CCOCC1)C1=NO[C@@H]2CN(CCc3ccccc3)C[C@H]12 | 22%[44.1 µM]
COC(=O)c1ccc(NC(=O)N2CC(N(C3CCOCC3)S(C)(=O)=O)C2)cc1 | -20%
CCn1nccc1C(=O)N1CCC(N2C(=O)C(OC)C23CCOCC3)CC1 (centres undefined) | 7%
COc1ccc(C)cc1NC(=O)N(C)CC1CCOCC1 | i
COc1ccc2nc3n(c2c1)[C@@H](CNCc1ccc(C#N)cc1)COC3 | i
CC[C@H]1CN(S(=O)(=O)c2ccccc2)CC[C@H]1CC(=O)N(C)CCC#N | 6%[44.1 µM]
CN1CCc2nc3sc(C(=O)c4ccc(F)cc4)c(N)c3cc2C1 | -7%
Cc1ccc(-c2nnc(Nc3ccc(Br)cc3)c3ccccc23)cc1S(=O)(=O)N1CCN(C)CC1 | 5.6µM*
CN1CC[C@H]2CN(C(=O)c3scc4c3OCCO4)C[C@@]2(C(=O)O)C1 | -10%
